Wnt bcat act = activates Wnt/beta-catenin signaling in a reporter cell assay | activator, plate reader | activation, % at 9.35 µM | 1.2% of 300,000 active; in the data active means activation above about 30%, passing the limit was not always enough; inconclusive means no clear call, values can overlap the other calls
esBAF inh = inhibitors of esBAF chromatin remodeling in mouse ES cells | Bmi1-luciferase knock-in reporter, 24 h; 100% = twice the neutral-well signal | reporter increase, % at 12.5 µM | 2% of 350,000 active; in the data active means activation above about 40%; inconclusive means no clear call, values can overlap the other calls;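 further: a rise in the Bmi1 reporter signal indicates esBAF inhibition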
MITF act = MITF TRPM1 promoter activation in melanoma cells; activation, % at 12.5 µM; 0.75% of 300,000 active; SK-MEL-5 TRPM1-promoter luciferase, 24 h; % of positive control, neutral wells = 0;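 active means mean activation of at least 80% with every replicate also reaching 80%; inconclusive means mean reaches 80% but some replicate falls short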
HSF1 inh = HSF1 inhibition | 0.77% of 300,000 active | NIH3T3-HGL HSE-luciferase, MG132-induced, luminescence 8 h; hits give low values | activity change, negative = inhibition, % at 7.5 µM (by protocol);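 active means more than half of replicate wells show activity change below -50%, luminescence cut by over half; inconclusive means some wells, but at most half, below -50%; inactive means no replicate well below -50%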;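 further: luciferase reports HSF-1 transcriptional activity via heat shock element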
HSF-1 act = increases HSF-1 driven luciferase reporter signal | NIH3T3-HGL HSF-1 luciferase reporter, MG132, 8 h; 100% = twice DMSO control signal | activation, % at 9 µM | 1.7% of 300,000 active;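 active means mean replicate activation of at least 50% with a set share of replicates each reaching 50%; inconclusive means only one of those two conditions met; inactive means mean below 50% and too few replicates reaching it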
Each line names hits and unclear results; the compound was inactive in the other large screens. A selection: hits, their analogues and other compounds. The true share with any hit is near 3.8%.

O=C(CSc1ncccn1)c1ccccc1Br	esBAF inh 41 (no result: Wnt bcat act)
O=C(CSc1nnnn1C1CCCC1)Nc1ccc2c(c1)OCO2	none (no result: Wnt bcat act)
CC(C)Cc1cc(C(=O)Nc2cccnc2)no1	esBAF inh 56.8 (no result: MITF act)
Cc1ccc(NC(=O)c2ccc3c(c2)CCN3S(C)(=O)=O)cc1	Wnt bcat act 45.0, esBAF inh 65.8 (no result: MITF act, HSF1 inh, HSF-1 act)
CCC(=O)Nc1nc(-c2ccc3c(c2)CC(C)N3S(C)(=O)=O)cs1 (configuration not stated)	esBAF inh 54
c1ccc(OCCCCn2cnc3ccccc32)cc1	none
Cn1c(N)c(C(=O)Nc2ccc(-c3ccccc3)cc2)sc1=S	HSF1 inh -52 (no result: esBAF inh, MITF act)
COc1ccc2c(c1)C(=O)c1ccccc1CO2	none (no result: Wnt bcat act, esBAF inh)
O=C(/C=C/c1ccccc1)c1ccc2c(c1)OCCCCO2	MITF act 91.3 (no result: esBAF inh)
NC(=O)C1CCN(C2=C(Cl)C(=O)c3ccccc3C2=O)CC1	HSF-1 act 75 (no result: Wnt bcat act, MITF act)
CC1CCc2c(sc(/N=C/c3cccnc3)c2C(N)=O)C1 (configuration not stated)	none (no result: esBAF inh, MITF act)
COc1ccccc1CN(C)C[C@H]1OCc2cn(nn2)CCCC(=O)N([C@H](C)CO)C[C@H]1C	none (no result: Wnt bcat act, MITF act, HSF1 inh, HSF-1 act)
O=C(C[C@@H]1C=C[C@H](NC(=O)NC2CCCCC2)[C@H](CO)O1)NCc1ccccc1	none (no result: Wnt bcat act, MITF act, HSF1 inh, HSF-1 act)
O=C(Nc1ccc(Cl)cc1)OCc1cn(-c2ccc(Cl)cc2)nn1	none (no result: MITF act)
COc1ccc(/C=C/C(=O)c2ccc[nH]2)cc1OC	esBAF inh 53, HSF-1 act 62
COc1ccccc1NC(=O)CSc1nnc(COc2ccc(Cl)cc2)n1Cc1ccco1	HSF-1 act 93.6
COc1ccc(C(=O)c2sc(Nc3ccccc3)nc2C)cc1	none
O=C(NCc1cccnc1)C(=O)NCC(c1ccco1)N1CCOCC1 (configuration not stated)	none (no result: esBAF inh)
CCc1ccc(C(=O)Nc2cc(C)on2)o1	esBAF inh 51
O=C(C[C@@H]1CC[C@H]2[C@@H](COC[C@@H](O)CN2C(=O)c2ccncc2)O1)NC1CCC1	none (no result: Wnt bcat act, MITF act, HSF1 inh, HSF-1 act)
CN1[C@@H]2c3ccc(-c4ccccc4F)c(=O)n3C[C@H]1[C@H](CO)[C@H]2C(=O)NCc1ccccn1	none (no result: Wnt bcat act, MITF act, HSF1 inh, HSF-1 act)
CCCN(C)C[C@@H]1Oc2cc(C#CCC3CCCC3)ccc2S(=O)(=O)N([C@@H](C)CO)C[C@H]1C	none (no result: Wnt bcat act, MITF act, HSF1 inh, HSF-1 act)
C=CCn1c(O)c(N=Nc2ccccc2[N+](=O)[O-])c2ccccc21	esBAF inh 58 (no result: MITF act, HSF1 inh, HSF-1 act)
COc1cc(/C=c2\s/c(=C\C(=O)C(C)(C)C)[nH]c2=O)cc(OC)c1OC	none (no result: esBAF inh)
CCn1cnc2c(Nc3cccc(Cl)c3)nc(C#N)nc21	Wnt bcat act 46, esBAF inh 69, MITF act 112 (no result: HSF1 inh, HSF-1 act)
O=C(N/N=C/C(Br)=C/c1ccccc1)c1cnccn1	Wnt bcat act 33, esBAF inh 50, HSF-1 act 259
C[C@H]1CN([C@@H](C)CO)C(=O)c2cc(NC(=O)CCC(F)(F)F)ccc2O[C@@H]1CN(C)Cc1ccccc1	none (no result: Wnt bcat act, MITF act, HSF1 inh, HSF-1 act)
Cc1cc(C)nc(SCc2nc3ncccn3c2Br)n1	none (no result: Wnt bcat act, HSF1 inh, HSF-1 act)
O=C(OCC(=O)N1CCCC1)c1ccccc1O	none
CCc1ccc(NC(=S)Nc2cccc3cnccc23)cc1	Wnt bcat act 34, esBAF inh 62
Cc1cc(C(=O)COC(=O)c2n[nH]c3ccccc23)c(C)n1CC1CCCO1 (configuration not stated)	HSF1 inh -80 (no result: Wnt bcat act)
CN1C(=O)c2cc(NC(=O)C3CCOCC3)ccc2OC[C@@H]2O[C@@H](CC(=O)NC3CCCC3)CC[C@@H]21	none (no result: Wnt bcat act, MITF act, HSF1 inh, HSF-1 act)
CCCOc1ccc(OCCSc2nnc(N)s2)cc1	esBAF inh 53, HSF-1 act 125 (no result: Wnt bcat act)
CCCCN1CCc2c([nH]c3c(C)cccc23)C1=O	MITF act 92 (no result: esBAF inh)
COCC#Cc1cnc2c(c1)C(=O)N([C@H](C)CO)C[C@@H](C)[C@H](CN(C)S(C)(=O)=O)O2	none (no result: Wnt bcat act, MITF act, HSF1 inh, HSF-1 act)
CS(=O)(=O)N1CCc2cc(C(=O)OCC(=O)c3ccccc3)ccc21	esBAF inh 50.8 (no result: Wnt bcat act)
O=C(CSC(=S)N1CCSCC1)c1ccc(Cl)cc1	MITF act 82 (no result: esBAF inh)
COc1cccc(-c2nc(-c3ccncc3)no2)c1	Wnt bcat act 35 (no result: esBAF inh)
NC(=O)COC(=O)CCCc1c[nH]c2ccccc12	none (no result: Wnt bcat act)
COc1ccc(-c2csc3nc(-c4ccccc4OC)oc(=O)c23)cc1	HSF-1 act 91
Cc1noc(C)c1S(=O)(=O)Nc1ccc2c(c1)CC(=O)N([C@H](C)CO)C[C@@H](C)[C@H](CN(C)C)O2	none (no result: Wnt bcat act, MITF act, HSF1 inh, HSF-1 act)
O=C(Nc1ccc(NC(=O)c2ccco2)c(Cl)c1)c1ccccc1	MITF act inconclusive (no result: esBAF inh)
C[C@@H]1CN([C@H](C)CO)C(=O)c2cc(NC(=O)CCC(F)(F)F)ccc2O[C@@H]1CN(C)S(=O)(=O)c1cccs1	none (no result: Wnt bcat act, MITF act, HSF1 inh, HSF-1 act)
COc1ccc(-c2noc(Cc3cccs3)n2)cc1	esBAF inh 55, MITF act 119
CC(=O)Nc1cc2nn(-c3ccccc3)nc2cc1C	none
C[C@H](CO)N1C[C@H](C)[C@H](CN(C)Cc2ccccc2)Oc2ncc(-c3ccccc3F)cc2C1=O	none (no result: Wnt bcat act, MITF act, HSF1 inh, HSF-1 act)
Cc1cccc(NC(=O)CCNC(=O)c2ccc(Br)cc2)c1	esBAF inh 54
COCCCNC(=O)c1c(NC(=O)c2cccs2)sc2c1CCCC2	none (no result: MITF act)
O=C(NCc1ccc(N2CCCC2=O)cc1)Nc1cccc2ccccc12	none (no result: esBAF inh)
COc1ccc2c(c1)O/C(=C\c1sccc1C)C2=O	esBAF inh 42 (no result: Wnt bcat act)
O=C(O)c1ccc(N/N=C/c2ccc3c(c2)OCO3)cc1	HSF1 inh -71 (no result: esBAF inh)
COc1ccc(Cc2nc(-c3ccncc3)no2)cc1	none (no result: esBAF inh)
O=C(Nc1ccc(Cl)cc1)C1C2CCCCC21 (configuration not stated)	esBAF inh 72, HSF-1 act 79 (no result: MITF act)
Cc1ccc(NC(=O)[C@@H](C)NC(=O)[C@@H]2Cc3ccccc3CN2)cc1	HSF1 inh -54.9
CCOc1ccc2cc(C#N)c(SCC(=O)N3CCC(C)CC3)nc2c1	none
COc1ccc(S(=O)(=O)Nc2ccc3c(c2)C(=O)N([C@H](C)CO)C[C@@H](C)[C@@H](CN(C)S(=O)(=O)c2c(C)noc2C)OCCCC[C@H](C)O3)cc1	none (no result: Wnt bcat act, MITF act, HSF1 inh, HSF-1 act)
CCOC(=O)c1c(C)n(C)c2ccc(OC)c(NC(=O)CN3CCSCC3)c12	HSF1 inh -90.7
Cc1ccsc1C(=O)Nc1ccc(OCc2ccccc2)cc1	esBAF inh 54, HSF-1 act inconclusive
O=C(CCSc1ccc(Cl)cc1)NC12CC3CC(CC(C3)C1)C2	esBAF inh 50 (no result: MITF act)
CCN1[C@@H]2c3ccc(C4=CCCCC4)c(=O)n3C[C@H]1[C@H](CO)[C@H]2C(=O)N1CCOCC1	none (no result: Wnt bcat act, MITF act, HSF1 inh, HSF-1 act)

Source: PubChem (Broad Institute)
